CYP2C19 inh – inhibitors of human CYP2C19 | inhibition, % at 5 µM | CYP2C19 Supersomes, luciferin-H EGE luminescence, 30 min | hit rate 21% among 96,000 | P33261;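 active = CYP2C19 inhibition above a set limit at 5 µM in the primary screen, cut at about 50% in these data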
Target sequence (P33261 whole entry, looked up): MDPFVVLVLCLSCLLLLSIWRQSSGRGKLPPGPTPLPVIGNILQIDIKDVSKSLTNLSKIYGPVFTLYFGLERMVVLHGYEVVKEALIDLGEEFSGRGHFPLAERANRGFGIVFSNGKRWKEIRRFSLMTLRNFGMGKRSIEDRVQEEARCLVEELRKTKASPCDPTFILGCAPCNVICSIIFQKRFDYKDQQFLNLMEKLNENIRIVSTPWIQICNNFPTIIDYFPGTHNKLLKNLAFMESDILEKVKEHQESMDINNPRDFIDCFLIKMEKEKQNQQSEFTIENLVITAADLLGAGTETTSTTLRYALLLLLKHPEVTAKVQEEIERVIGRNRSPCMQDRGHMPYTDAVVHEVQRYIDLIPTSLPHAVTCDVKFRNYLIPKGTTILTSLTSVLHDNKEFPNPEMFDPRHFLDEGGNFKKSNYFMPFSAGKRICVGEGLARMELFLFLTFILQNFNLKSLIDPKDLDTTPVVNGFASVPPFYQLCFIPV
Mac1 fbg inh – inhibitors of human CD11b/CD18 binding to fibrinogen | hit rate 0.54% among 93,000 | inhibition, % at 10 µM | K562 CD11b/CD18 adhesion to fibrinogen, ATPlite luminescence; Mn2+ added to activate the integrin | P05107+P11215;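 active = primary inhibition of 50% or more at 10 µM, then 40% or more on retest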
CYP2C19 activ – activators of human cytochrome P450 2C19. recombinant CYP2C19, luciferin-H EGE luminescence; stronger effect = higher value; 0 = fully inhibited enzyme, 1 = untreated enzyme. AID 1025. 96,000 tested, under 10 active. activation factor at 5 µM. P33261;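 active = activation factor of at least 2 at 5 µM in the primary screen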
CD11b adhes enh – increases human CD11b/CD18 adhesion to fibrinogen; activation, % at 10 µM; hit rate 0.07% among 93,000; K562 CD11b/CD18 adhesion to fibrinogen, ATPlite luminescence;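 active = 10 µM primary screen giving 50% or more activity, confirmed by 40% or more on retest at that dose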
CYP2C9 inh – inhibitors of human CYP2C9; AID 777; CYP2C9 Supersomes, luciferin-H conversion, luminescence; P11712; hit rate 20% among 96,000; inhibition, % at 5 µM;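 active = blocking of liver enzyme CYP2C9 beyond about 50% at 5 µM, limit read from the data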
CYP2C9 activ – activators of human CYP2C9; P11712; recombinant CYP2C9, luciferin-H conversion, luminescence; stronger effect = higher value; factor 1 = untreated enzyme, 0 = blocked; activation factor at 5 µM; hit rate 1.4% among 96,000; AID 1024;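 active = activation factor of 2 or more for CYP2C9 at a 5 µM dose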
Each line names hits and unclear results; the compound was inactive in the other large screens. Rows were chosen to be rich in hits. Some 28% of all compounds tested hit in one or more screens of this group.

CCOC(=O)CSc1nc2ccccc2c(=O)n1CC	none
Cc1ccccc1Sc1c(C#N)c(-c2ccccc2)nn1C	none
O=C(COc1ccc(Cl)cc1Br)N1CCN(c2ccccc2)CC1	none
CCOCC(=O)Nc1nc2ccc(OCC)cc2s1	CYP2C19 inh 52
Cn1nnnc1SCc1csc(Nc2ccccc2)n1	CYP2C9 activ 3.8
Cc1occc1-c1nnc(SCC(=O)c2ccc(Cl)cc2)n1C	CYP2C19 inh 85
CCCCc1ccc(NC(=S)Nc2cccnc2)cc1	none (no result: CYP2C19 inh, CYP2C19 activ, CYP2C9 inh, CYP2C9 activ)
Cc1nc(SCC(=O)c2cccs2)c2oc3ccccc3c2n1	CYP2C9 inh 63.8
CCc1cccc(NC(=O)CCc2nc(-c3cccs3)no2)c1	CYP2C19 inh 93, CYP2C9 inh 83
COCCN(C(=O)Cc1cccs1)C(C(=O)NCc1ccc(OC)cc1)c1ccccc1 (stereo not drawn)	none
CCCn1c(CNc2ccc(Br)cc2)nc2ccccc21	CYP2C19 inh 98, Mac1 fbg inh 62, CYP2C9 inh 92
COC(=O)c1sc2cc(C(F)(F)F)cnc2c1-c1cccnc1	CYP2C9 inh 52
Cc1c(NC(=O)COC(=O)c2cc3c4ccccc4n(C)c3s2)c(=O)n(-c2ccccc2)n1C	none
Cc1nn(-c2ccc(Cl)c(Cl)c2Cl)c(=O)c2ccccc12	CYP2C19 inh 71, CYP2C9 inh 54
Cn1c(SCC(=O)c2ccccc2)nnc1-c1cnccn1	none
CC(=O)N1CCCc2cc(S(=O)(=O)NCc3ccc(C)cc3)ccc21	CYP2C19 inh 82
Cc1cc([N+](=O)[O-])ccc1NCc1ccc2ccccc2c1	CYP2C9 inh 77.3 (no result: Mac1 fbg inh, CD11b adhes enh)
CCOC(=O)Cc1cnc(NC(=O)Cn2nnc(-c3ccc(OCC)cc3)n2)s1	CYP2C19 inh 66, CYP2C9 inh 85
COc1ccc(N2Cc3cccc(C(=O)N4CCN(C(=O)c5ccco5)CC4)c3C2=O)cc1	CYP2C9 inh 64
NCCc1nnc(SCc2ccc(F)cc2)o1	CYP2C19 inh 90, CYP2C9 inh 75
COc1ccc(/C=N/n2cnnc2SCc2ccc(OC)cc2)cc1	none
CCCn1c(SCC(=O)Nc2nnc(-c3ccccc3)s2)nnc1-c1ccccn1	CYP2C19 inh 73, CYP2C9 inh 71
CC(=O)Nc1cccc(-c2nnc(SCC(=O)n3c4c(c5ccccc53)CCCC4)n2C)c1	CYP2C19 inh 93
Cc1nc2c(-c3ccccc3)c(C)nn2c(C)c1CCC(=O)N1CCOCC1	none
O=C(Nc1nnc(C2CC2)s1)c1ccc(Cl)c(S(=O)(=O)N2CCc3ccccc3C2)c1	none (no result: CYP2C19 inh, CYP2C19 activ, CYP2C9 inh, CYP2C9 activ)
COc1ccc2c3c(cccc13)OCC2=O	CYP2C19 inh 51
CCCCCCCCCS(=O)(=O)N/N=C/c1cccc([N+](=O)[O-])c1	CYP2C9 inh 68
Cc1c(O)ccc2c3c(c(=O)oc12)CCCC3	CYP2C19 inh 69, CYP2C9 activ 3
CN(Cc1ccccc1)S(=O)(=O)c1ccc(S(=O)(=O)N(Cc2ccc(F)cc2)C2CCCC2)cc1	CYP2C9 inh 58
Cc1ccc(NC(=O)CCNS(=O)(=O)c2ccc3c(c2)oc(=O)n3C)cc1	none
O=C(CSc1nc2ccccc2c(=O)n1Cc1ccco1)c1ccc(F)cc1	CYP2C9 inh 52
CCCS(=O)(=O)N1CCCC(C(=O)N2CCC(Cc3ccccc3)CC2)C1 (stereo not drawn)	CYP2C19 inh 69, CYP2C9 inh 51
CCCC(=O)C1=C(c2ccccc2)C(C#N)(C#N)C(C#N)=C1N	CYP2C9 inh 73
COc1cccc(C(=O)Nc2ccccc2C(=O)N2CCCC2)c1	CYP2C19 inh 53.6
CCS(=O)(=O)N1CCC(NC(C)=O)(c2ccccc2)CC1	none
O=C(CC(SCc1ccco1)c1ccc(O)cc1)c1cccs1 (stereo not drawn)	CYP2C19 inh 79, CYP2C9 inh 98
COc1ccc(OC)c(N2C(=O)C(Cl)=C(N3CCCCC3)C2=O)c1	CYP2C19 inh 66, CYP2C9 inh 78
Cc1oc(-c2ccccc2F)nc1CSCC(=O)NCc1ccc2c(c1)OCO2	CYP2C19 inh 78.5, CYP2C9 inh 74.6
Clc1ccc(OCc2nn3c(-c4ccncc4)nnc3s2)cc1	CYP2C19 inh 92, CYP2C9 inh 69
O=C(CC(SCCO)c1ccc2c(c1)OCO2)c1cccs1 (stereo not drawn)	CYP2C19 inh 100, CYP2C9 inh 95
COc1ccc(-n2ncc3c(NCc4ccco4)ncnc32)cc1	none
N#Cc1ccc(NC(=O)N2CCC(c3nc4c(nnn4Cc4cccc(Cl)c4)c(=O)[nH]3)CC2)cc1	none
O=C(Nc1ccc(OC(F)F)c(Cl)c1)c1cccc(OC(F)F)c1	CYP2C19 inh 88
CCSc1nn2c(=O)c3ccccc3nc2s1	none
O=S(=O)(Nc1ccc2c(c1)OCCO2)c1cnc[nH]1	CYP2C9 inh 78
CN1CCN(NC(=O)c2cc([N+](=O)[O-])cc([N+](=O)[O-])c2)CC1	none
CS(=O)(=O)N1CCCC(C(=O)NCCN2CCC(Cc3ccccc3)CC2)C1 (stereo not drawn)	CYP2C19 inh 64
O=C(NCC(=O)N(Cc1ccco1)C(C(=O)NC1CCCCC1)c1cccnc1)c1ccco1 (stereo not drawn)	none
Cc1occc1C(=O)NNC(=O)NC12CC3CC(CC(C3)C1)C2	none
Cn1c(=O)c(C(=O)CSc2nncs2)c(N)n(Cc2ccccc2)c1=O	CYP2C19 inh 91, CYP2C9 inh 62
O=C(CCc1c[nH]c2ccccc12)NCc1ccc2c(c1)OCO2	CYP2C19 inh 91.8
Cc1nc(SCC(=O)N2CCN(c3ccccc3)CC2)c2oc3ccccc3c2n1	CYP2C9 inh 56.2
O=C(CSc1nc2ccccc2[nH]1)N1c2ccccc2Sc2ccccc21	none (no result: CYP2C19 inh, CYP2C19 activ, CYP2C9 inh, CYP2C9 activ)
CCCn1c(N2CCN(CC(=O)Nc3ccc4c(c3)OCCO4)CC2)nc2ccccc21	none
CCc1ccccc1NC(=O)c1cccc(Oc2ccc([N+](=O)[O-])cc2Cl)c1	none (no result: CYP2C19 inh, CYP2C19 activ, CYP2C9 inh, CYP2C9 activ)
Cc1ccc(-c2noc(CCC(=O)NCc3ccco3)n2)cc1	none
Nc1nc2n(n1)C(c1ccccc1)CC(c1ccc(F)cc1)N2 (stereo not drawn)	CYP2C19 inh 98, CYP2C9 inh 93
COc1ccc(CC(=S)N2CCOCC2)cc1	CYP2C19 inh 96
CCOc1ccc(CNC(=S)N/N=C/c2ccncc2)cc1	none (no result: CYP2C19 inh, CYP2C19 activ, CYP2C9 inh, CYP2C9 activ)
Cc1cc(C(=O)OCC(=O)N2CCN(c3ccccc3)CC2)c2ccccc2n1	CYP2C9 activ 2.8
COc1ccc(CCNC(=O)c2ccc(CNS(=O)(=O)c3cccc(Cl)c3)cc2)cc1OC	none (no result: CYP2C19 inh, CYP2C19 activ, CYP2C9 inh, CYP2C9 activ)

Bioassay records: PubChem BioAssay, Sanford-Burnham Center for Chemical Genomics
